High-throughput results deposited in PubChem BioAssay by National Center for Advancing Translational Sciences (NCATS).
SMN2 splice up – qHTS Assay for Enhancers of SMN2 Splice Variant Expression. HEK293 SMN2-luciferase splicing reporter, luminescence, 30-36 h. Potency, µM (doses to about 46.1 µM), inactives show top-dose activity change, positive = activation, actives largely listed as activators. 210,000 tested, 2.8% active; note: % of control where 0% means no effect; nearly all actives have a fitted effect of over 55% in size
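HEK293 cells carry an SMN2 […]–luciferase reporter in which exon 7 inclusion puts luciferase in frame. Cells were plated 10-12 h before compound addition, then incubated 30-36 h at 37C. ONE-Glo luminescence was read; sodium butyrate at 4.5 mM final served as control.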
ELG1 genotox – qHTS screen for small molecules that induce genotoxicity in human embryonic kidney (HEK293T) cells expressing luciferase-tagged ELG1 | 330,000 tested, 1.3% active | HEK293T ELG1-luciferase reporter, luminescence, 16 h | Potency, µM (highest dose often 46 µM), inactives show at the highest dose activity change, positive = activation, actives largely listed as activators | AID 504466, 2011; note: % of control where 0% means no effect; nearly all actives have a fitted effect of over 60% in size
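After overnight (16 hr) compound treatment at 37 °C, ELG1-luciferase HEK293T cells were lysed with ONE-Glo; luminescence quantified 30 min later at room temperature.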
FLuc counter – qHTS profiling assay for firefly luciferase inhibitor/activator using purifed enzyme and Km concentrations of substrates (counterscreen for miR-21 project). AID 588342, 2011. Luciferin 4-monooxygenase (Photinus pyralis), P08659. 360,000 tested, 6.9% active. Potency, µM (highest dose often 57.5 µM), for the others: at the top dose activity change, negative = inhibition, usual class: inhibitors. purified FLuc, Km substrates, luminescence inhibition;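 note: plate controls were vehicle for no effect and reference inhibitor for full effect; nearly all actives have a fitted effect of over 55% in size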
Target sequence (P08659 whole entry, looked up): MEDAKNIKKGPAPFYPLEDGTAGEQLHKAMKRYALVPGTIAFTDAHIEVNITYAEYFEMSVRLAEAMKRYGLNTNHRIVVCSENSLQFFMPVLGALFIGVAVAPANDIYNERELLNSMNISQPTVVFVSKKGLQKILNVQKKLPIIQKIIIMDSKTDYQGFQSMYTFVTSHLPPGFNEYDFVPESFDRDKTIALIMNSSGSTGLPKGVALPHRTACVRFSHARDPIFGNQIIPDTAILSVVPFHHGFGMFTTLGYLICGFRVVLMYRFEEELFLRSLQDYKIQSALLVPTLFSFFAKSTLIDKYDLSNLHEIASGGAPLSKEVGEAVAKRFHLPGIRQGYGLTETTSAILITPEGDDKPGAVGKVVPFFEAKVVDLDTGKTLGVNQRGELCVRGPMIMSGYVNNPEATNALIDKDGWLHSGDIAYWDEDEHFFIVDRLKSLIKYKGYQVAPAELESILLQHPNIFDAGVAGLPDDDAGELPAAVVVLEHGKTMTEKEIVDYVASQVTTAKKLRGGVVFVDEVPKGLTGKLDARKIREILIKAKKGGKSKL
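Biochemical qHTS of compounds, final roughly 60 µM downward over six points, against 10 nM purified firefly luciferase using Km concentrations of substrates (10 uM D-luciferin, 10 uM ATP) in Tris acetate pH 7.5 buffer; luminescence output.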
Rab9 prom act – qHTS Assay for Rab9 Promoter Activators; Huh7 Rab9 promoter-luciferase reporter, luminescence, 24 h; Potency, µM (titrated, usually from 9.22 µM), without a hit: top-dose activation, negative = inhibition, most hits filed as activators; 320,000 tested, 2.8% active; note: % of control where 0% means no effect; nearly all actives have a fitted effect of over 60% in size
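Cell-based reporter: Huh7 stable for Rab9 promoter-driven luciferase, plated in reduced-serum medium with 10% FBS at 1500 cells/well, compound-treated 24 h at 37 °C, luminescence read after 10 min reagent.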
KinaseGlo FLuc – Counterscreen for Luciferase (Kinase-Glo TM) Inhibition; 200,000 tested, 0.28% active; Kinase-Glo luciferase, ATP luminescence, 8 min; Luciferin 4-monooxygenase (Photuris pensylvanica), Q27757; Potency, µM (doses to about 38.3 µM), for inactives: at the top dose activity change, negative = inhibition, most hits filed as inhibitors; AID 1379, 2008; note: % is set by controls: 0 for no effect and ±100 for the full control effect; nearly all actives have a fitted effect of over 60% in size
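Substrate mix (final 50 mM imidazole pH 7.2, 50 mM KCl, 7 mM MgCl2, 10 uM ATP, 0.01% Tween 20, 0.05% BSA) plus pin-tool compound, then Kinase-Glo detection mix; 8 min ambient, luminescence read.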
NPC1 prom act – qHTS Assay for NPC1 Promoter Activators; Huh7 NPC1 promoter luciferase reporter, 24 h; Potency, µM (titrated, usually from 9.22 µM), for the others: at the top dose activation, hits mostly activators; 320,000 tested, 2.4% active; note: % of control where 0% means no effect; nearly all actives have a fitted effect of over 60% in size
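Huh7 reporter cells (NPC1 promoter driving luciferase) are dosed with compound for 24 h at 37 °C, 5% CO2; luciferase detection reagent is then added and luminescence measured after 10 min at ambient temperature.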
* marks the source's active call; other numbers are inactive results; ? = inconclusive; nt = no result given; [ ] = dose if it differs, or a comment. Sampled rows, rich in hits. Any-hit rate of the full collection: about 7.5%. Calls come from the whole dose curve; as a rule, active = well fitted curve in the direction sought with a large enough effect; inconclusive = small, poorly fitted or top-dose-only effect, or another doubt; inactive = no such curve, though single readings can be large; an effect the other way counts as inactive or inconclusive. Potency is the fitted concentration of half-maximal effect.

SMILES | SMN2 splice up | ELG1 genotox | FLuc counter | Rab9 prom act | KinaseGlo FLuc | NPC1 prom act
O=C(CSc1nc2ccccc2[nH]1)Nc1ccc(F)cc1 | -11% | 0% | -13% | -7% | 1% | -1%
O=C(NC1CCCCC1)c1ccc(N2CCCC2=O)cc1 | ? | ? | ? | 28% | -6% | ?
CCC(=O)Nc1cccc(-c2ccc(N3CCCCC3)nn2)c1 | nt | 2.3µM* | 0.54µM* | 0.45µM* | nt | 0.56µM*
CCOCN(C(=O)Cn1cnc2cc(C)c(C)cc21)c1c(C)cccc1CC | -14% | nt | 0% | nt | nt | nt
Clc1cnc(N/N=C/c2ccco2)c(Cl)c1 | 5.6µM* | ? | 11µM* | 0.79µM* | -17% | 1.4µM*
CC1=C(C(=O)OC2CCCC(C)C2)C(c2ccccc2)NC(=O)N1 (stereo not drawn) | nt | -4% | 1% | 1µM* | nt | -12%
COc1ccc2[nH]c(=O)c3c(c2c1)OC(C)(C)C=C3 | 12% | -6% | 1% | -3% | -2% | 18%
Cc1ccc(Nc2nc3ccccc3c3nnc(C)n23)c(C)c1 | nt | nt | -13% | nt | nt | nt
Cc1ccc(Sc2nc3ccc(C)cn3c(=O)c2/C=N/O)cc1 | -3% | 9% | 1% | -3% | 2% | 5%
Cc1nc2ccn(Cc3ccccc3)c(=O)c2cc1C(=O)NCc1ccccc1F | nt | nt | 7% | nt | nt | nt
COc1ccc(-c2ccc(C(=O)O)o2)c([N+](=O)[O-])c1 | 13% | -3% | -20% | -2% | 3% | -4%
CCOC(=O)C1CCCN(C(=O)c2cc(Nc3ccc(OC)cc3OC)nc3ccccc23)C1 (stereo not drawn) | -3% | -8% | 9.5µM* | 10% | 0% | 10%
O=C(Nc1ccccc1C(=O)Nc1ccccc1)c1ccccc1F | nt | -1% | 0% | -3% | nt | -3%
Fc1ccc(Cc2nnc(-c3cccs3)o2)cc1 | ? | 15% | ? | ? | 1% | 21%
CCOC(=O)Nc1ccc(C(=O)/C=C/c2ccccc2)cc1 | nt | 7% | 17µM* | -49% | nt | 17%
Cc1cccn2c(=O)nc(SCC(=O)c3ccccc3)nc12 | nt | 21µM* | -2% | 18% | nt | 17%
O=C1C(=Cc2cccn2-c2ccc(O)cc2)C(=O)c2ccccc21 | 5% | 1% | 3.4µM* | 0% | -3% | -1%
Cc1nc(-c2cccc(F)c2)sc1CCNC(=O)Cc1ccc(F)cc1 | nt | nt | -16% | nt | nt | nt
Cc1ccnc(NC(=O)c2ccc(Cl)c(NC(=O)c3ccccc3C)c2)c1 | nt | -7% | -16% | 6% | nt | 1%
Cc1ccc2oc(-c3cccc(NC(=O)Cn4cnc5c(=O)n(C)c(=O)n(C)c54)c3)nc2c1 | -26% | 17% | 3.8µM* | 18% | -5% | 13%
O=C(Nc1cccc(-c2nc3ccccc3[nH]2)c1)c1c(F)cccc1F | 10% | nt | 12µM* | nt | nt | nt
COc1cc(-c2cc(-c3ccccc3)nc(SCC(=O)Nc3nccs3)c2C#N)cc(OC)c1OC | -21% | 3% | 2% | 6% | -2% | -3%
C/C(CC(=O)N1CCCC1)=N\NC(=O)c1cc2ccccc2cc1O | nt | -9% | 15µM* | 1% | nt | 14%
Cc1ccccc1NC(=O)c1cnn(-c2ccccc2)c1C | nt | 4% | 13µM* | ? | nt | ?
CN=c1scc(-c2ccc(F)cc2)n1/N=C/c1ccc(O)c(O)c1 | ? | -7% | 0.67µM* | 15% | -19% | -44%
O=C(NCCc1ccccc1)c1c(F)cccc1F | nt | ? | 17µM* | 1.4µM* | -7% | 1.6µM*
CC(OC(=O)CNC(=O)c1ccccc1F)C(=O)Nc1nc(-c2ccccc2)cs1 (stereo not drawn) | 13µM* | ? | ? | ? | 0% | ?
Cc1ccc(C(=O)NC(=S)Nc2ccccc2C(F)(F)F)cc1C | -17% | 1% | 24µM* | -2% | 0% | 3%
Clc1ccc(-c2nnc(CCc3ccccc3)o2)c(Cl)c1 | 13µM* | ? | 5.4µM* | 2µM* | -1% | 2.5µM*
